Test results published in PubChem BioAssay (NCI).
Where “and” joins values, the source holds several entries; their conditions need not be identical. Identical values can stand only once. About 83,000 compounds went through this panel and 20% of them were active in at least one assay; those are over-represented in the sample as a whole.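 96-well plates, one dose, 48 hours. Percent growth reported; active if below 10.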 A number with no mark means an inactive call. Calls of active or inactive are those of the source.

Key:
Assay in all cases: NCI-60 one-dose screen, 48 h (100 = growth as untreated, 0 = no growth, -100 = all killed)
Conditions in all cases: 10 µM unless noted
HT29 colon = test system: HT29 colon
SNB-75 CNS = test system: SNB-75 CNS
SNB-19 CNS = test system: SNB-19 CNS
U251 CNS = test system: U251 CNS
PC-3 prostate = test system: PC-3 prostate
SK-MEL-5 melanoma = test system: SK-MEL-5 melanoma
UACC-62 melanoma = test system: UACC-62 melanoma
LOX IMVI melanoma = test system: LOX IMVI melanoma
SK-MEL-2 melanoma = test system: SK-MEL-2 melanoma
EKVX NSCLC = test system: EKVX NSCLC
SN12C renal = test system: SN12C renal
UO-31 renal = test system: UO-31 renal
TK-10 renal = test system: TK-10 renal
ACHN renal = test system: ACHN renal
CAKI-1 renal = test system: CAKI-1 renal
A498 renal = test system: A498 renal
CCRF-CEM leukemia = test system: CCRF-CEM leukemia
MOLT-4 leukemia = test system: MOLT-4 leukemia
SK-MEL-28 melanoma = test system: SK-MEL-28 melanoma

| Structure (SMILES) | growth (HT29 colon) | growth (SNB-75 CNS) | growth (SNB-19 CNS) | growth (U251 CNS) | growth (PC-3 prostate) | growth (SK-MEL-5 melanoma) | growth (UACC-62 melanoma) | growth (LOX IMVI melanoma) | growth (SK-MEL-2 melanoma) | growth (EKVX NSCLC) | growth (SN12C renal) | growth (UO-31 renal) | growth (TK-10 renal) | growth (ACHN renal) | growth (CAKI-1 renal) | growth (A498 renal) | growth (CCRF-CEM leukemia) | growth (MOLT-4 leukemia) | growth (SK-MEL-28 melanoma) |
| --- | --- | --- | --- | --- | --- | --- | --- | --- | --- | --- | --- | --- | --- | --- | --- | --- | --- | --- | --- |
| CCOC(=O)C1=C(C)NC(C)=C(C(=O)OCC)C1 | 101% and 102% | 83.1% and 76.6% | 99.5% | 104% and 91.2% | 82.4% and 104% | 101% and 103% | 94.4% and 102% | 98.4% and 102% | 109% and 110% | 109% | 94.7% and 109% | 98.9% and 90.4% | 107% and 101% | 109% and 105% | 113% and 97.6% | 112% | 86.9% and 56% | 134% and 101% |  |
| CC(=O)C[n+]1ccccc1Sc1ccc(Cl)cc1 | 108% | 66.1% | 88.7% | 73% | 58.3% | 90.3% | 84.6% | 27.6% | 132% | 103% | 49.5% |  | 104% |  | 90.9% | 76.4% | -9.4% (active) | 18.9% | 100% |
| O=COCCCc1ccccc1 | 95.9% |  | 96.7% | 94.5% | 94.4% | 98.2% | 88.7% | 99% | 101% | 98.8% | 105% | 93.2% | 92.8% | 110% |  | 83.2% | 108% | 113% | 108% |
| O=C(O)c1cc(=O)[nH]c(=O)[nH]1 | 93.3% and 110% | 102% and 86.4% | 111% and 104% | 105% and 95.8% | 91.4% and 80.3% | 82.6% | 103% and 92.5% | 98.8% and 92.3% | 111% and 65.2% | 93.6% and 115% | 98.7% and 98.5% | 78.8% and 42.2% |  | 94.7% and 95.2% | 94.9% and 119% | 94.3% and 71.1% | 105% and 74.4% | 98.5% and 91.5% | 114% and 93.6% |
| CC(C)(C)OC(=O)c1ccc(NCc2cc(O)ccc2O)cc1 | 73.5% | 30.5% | 62.6% | 20.5% | 12.5% | 52.4% | 8.79% (active) | 24.3% | 47.7% | 50.1% | 7.05% (active) | -95.1% (active) | 2.52% (active) | -67.3% (active) | -36% (active) | 25.1% | -1.62% (active) | 5.04% (active) | 8.43% (active) |
| CC1CC(O)CC(C)(C)C1.CC1CC(O)CC(C)(C)C1.CC1CC(O)CC(C)(C)C1.CC1CC(O)CC(C)(C)C1.[Ti] (configuration not stated) | 97.2% | 113% | 93.4% | 99.2% | 90.4% | 104% | 76.2% | 106% | 93.9% | 93.6% | 82% |  | 104% | 111% | 94.9% | 106% | 112% | 98.8% | 118% |
| O=C(NC(CSSCC(NC(=O)OCc1ccccc1)C(=O)O)C(=O)O)OCc1ccccc1 (configuration not stated) | 92.7% and 96% | 78.4% and 90.8% | 93.2% and 104% | 84.2% and 97.5% | 90.5% and 73.1% | 90% and 102% | 91.5% and 102% | 103% and 95% | 95.4% and 102% | 94.8% | 83.3% and 105% | 67.6% and 98% | 59.4% | 88.6% and 98.9% | 72.1% and 99.3% | 68.2% and 99% | 87.3% | 52.1% and 82% | 96.6% and 104% |
| O=C(O)c1c2c(nc3ccccc13)Cc1ccccc1-2 | 109% and 101% | 99.6% and 101% | 108% and 101% | 101% and 103% | 99.2% and 86% | 110% and 102% | 105% and 92.9% | 99.9% and 90.1% | 109% and 122% | 104% and 72.5% | 108% and 87% | 73.6% and 63.6% | 114% and 101% | 103% and 101% | 98% and 86.2% | 78.5% and 95.6% | 91.1% and 77.3% | 96.2% and 114% |  |
| COc1cc2c(cc1O)C(=O)CCCC2 | 97.2% | 89.3% | 101% | 96.8% | 87.6% | 102% | 106% | 90.8% | 98% | 81.6% | 111% |  | 110% |  | 73.3% | 116% | 97.7% | 83.9% | 111% |
| O=C1c2ccccc2CN1c1ccccc1 | 82.4% |  | 88.9% | 101% | 116% | 96.5% | 85.9% | 113% | 70.6% | 113% | 90.5% | 121% | 94.3% | 99% |  | 101% | 106% | 85.2% |  |
